The values that follow come from PubChem BioAssay AID2158 (National Center for Advancing Translational Sciences (NCATS), 2009).

Values joined by “and” are separate entries in the source; they are usually repeats but may differ in a detail not shown here. Equal values may be shown once. Results filed as inconclusive are left out. Values without a mark were called inactive. Active and inactive are the calls of the source. Calls come from the whole dose curve; as a rule, active = well fitted inhibition curve with a large enough effect; inconclusive = small, poorly fitted or top-dose-only effect; inactive = no such curve, though single readings can be large or run the other way.
Potency is the fitted concentration of half-maximal effect.

For the experiment, the target named is Cruzipain (Trypanosoma cruzi) (UniProt P25779). Kind of experiment: Confirmation qHTS Assay for Inhibitors of Cruzain.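 For activity change, negative = inhibition: plate controls were uninhibited enzyme control for no effect and buffer wells lacking enzyme for full effect.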 Note: nearly all actives have a fitted effect of over 40% in size. Conditions: purified cruzain, Z-FR-AMC fluorescence, 0.01% Triton. The method in brief: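 Purified cruzain, 1.5 nM, pre-incubated 15 min at room temperature with compound in 100 mM sodium acetate pH 5.5, 5 mM DTT, 0.01% Triton X-100. Then 2 uM Z-FR-AMC added; AMC fluorescence (ex 360/em 450 nm) increase over 60 s gave reaction progress.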
Sequence of Cruzipain (Trypanosoma cruzi) (P25779 123-467 limits assumed): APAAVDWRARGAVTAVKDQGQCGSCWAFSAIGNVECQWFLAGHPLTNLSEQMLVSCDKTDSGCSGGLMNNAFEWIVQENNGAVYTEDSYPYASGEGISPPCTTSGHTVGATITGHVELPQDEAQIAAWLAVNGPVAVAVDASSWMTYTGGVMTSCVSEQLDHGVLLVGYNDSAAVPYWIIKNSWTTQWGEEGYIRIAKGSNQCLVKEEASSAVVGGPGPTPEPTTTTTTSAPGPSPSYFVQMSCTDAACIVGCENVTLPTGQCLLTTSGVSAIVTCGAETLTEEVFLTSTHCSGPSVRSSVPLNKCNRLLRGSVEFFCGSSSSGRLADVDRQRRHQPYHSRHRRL
(In general: Quantitative high-throughput screening tests each substance at several concentrations.)
Regarding `COc1ccc(-c2nc3c(=O)n(C)c(=O)nc-3n(C)n2)cc1`, the Potency is 1.26 µM (active).
For `CCOc1ccc(-c2nn3c(-c4cc(-c5ccccc5)n[nH]4)nnc3s2)cc1`, the activity change, negative = inhibition is -7.68% and -5.69%.
As to `CC(C)COC(=O)c1nnsc1NC(=O)Nc1ccccc1`, the activity change, negative = inhibition was -3.71%.
The same measure, in the same setting: the result for `CCSc1nnc(NC(=O)c2ccc(Br)s2)s1` reads -4.82%; that for `O=C(NNC(=O)c1nc2ccccc2[nH]1)OCc1ccccc1`, -7.65%.
On the same count and under the same terms, the result for `CCN(Cc1ccccc1)c1nc2c(S(=O)(=O)c3ccccc3)nnn2c2ccc(Cl)cc12` reads -6.48%; that for `CC(C)(C)OC(=O)NCC(=O)NNC(=O)C(C(=O)OCc1ccccc1)c1ccccc1` (centres undefined), -3.79%; that for `Cc1cc(OCC(=O)Nc2ccc(N3CCCC3)cc2)cc(C)c1Cl`, -30.4%.
As to `COc1ccc(S(=O)(=O)NC2CCN(C#N)CC2)cc1`, the activity change, negative = inhibition was -4.94%.
For `O=C(NCCc1nc2ccccc2[nH]1)c1cc([N+](=O)[O-])cc([N+](=O)[O-])c1`, the Potency is 0.794 µM (active).
Regarding `C=CCn1c(SCC(=O)Nc2cc3oc4ccccc4c3cc2OC)nnc1-c1cnccn1`, the activity change, negative = inhibition is -11.8%.
Turning to `CCCn1c(SCC(=O)N2CC(=O)Nc3ccccc32)nc2ccccc21`, the Potency is 28.2 µM (active).
The same measure, in the same setting: the result for `N#Cc1nc(Nc2cc(Cl)cc(Cl)c2)nc(NC2CCCC2)n1` reads 0.398 µM (active).
Consider `Cc1cccc(C(=O)NC2CCN(C#N)CC2)c1`, for which the activity change, negative = inhibition is -3.52% and 7.39%.
Still for that read-out and setting: the result for `O=C(CNC(=O)c1ccccc1)N[C@@H](C(=O)Nc1cc(C(F)(F)F)ccc1Cl)c1ccccc1` reads -6.12% and -5.77%.
Take `N#Cc1nc(Nc2ccccc2)nc(NC2CCCCC2)n1`: the Potency is 1.41 µM (active).
Turning to `Cc1ccccc1Nc1nc(C#N)nc(NC2CCCC2)n1`, the Potency is 0.708 µM (active).
Consider `NNC(=O)Cn1c(SCc2ccccc2)nc2ccccc21`, for which the activity change, negative = inhibition was 3.64%.
Same read-out and setting: the result for `Cc1ccc2[nH]c(=O)c(NC(N)=S)nc2c1` reads -16.5%; that for `O=C(Cn1cc(CN(Cc2ccccc2)Cc2ccccc2)nn1)Nc1cc(C(F)(F)F)ccc1Cl`, -13.2%.
`N#Cc1nc(Nc2cc(F)cc(F)c2)nc(NC2CCCC2)n1`: the Potency is 0.0631 µM (active).
Still for that read-out and setting: the result for `CCn1cnc2c(Nc3ccc(Cc4cccnc4)cc3)nc(C#N)nc21` reads 14.1 µM (active).
`N#CN1CCC(NC(=O)c2ccc(F)cc2)CC1`: the activity change, negative = inhibition is 0.471%.
Turning to `CC(C)(C)CNc1nc(C#N)nc(Nc2ccccc2)n1`, the Potency was 2 µM (active).
Still for that read-out and setting: the result for `O=C(CNC(=O)c1ccc(Cl)cc1Cl)OC(C(=O)Nc1cc(C(F)(F)F)ccc1Cl)c1ccccc1` (centres undefined) reads 7.08 µM (active).
Same read-out and setting: the result for `O=C(CNC(=O)c1ccc2ccccc2c1)OC(C(=O)Nc1cc(C(F)(F)F)ccc1Cl)c1ccccc1` (centres undefined) reads 4.47 µM (active); that for `N#Cc1nc(Nc2cccc3ccccc23)nc(NC2CCCC2)n1`, 2.82 µM (active).
As to `Cc1ccc2[nH]c(=O)c(CN(Cc3ccccc3)Cc3nnnn3Cc3ccccc3)cc2c1`, the activity change, negative = inhibition was -15.4%.
Same read-out and setting: the result for `CCn1cnc2c(NCc3cccnc3)nc(C#N)nc21` reads -4.84%; that for `Cc1ccc(O/C=C2/Nn3c(nnc3-c3cc(-c4ccccc4)n[nH]3)S2)cc1`, -1.56%.
On to `O=c1c2ccccc2sc2nc(C3CCCCC3)n(Cc3ccco3)c(=O)c12`, for which the Potency was 25.1 µM (active).
The same measure, in the same setting: to `O=C(CNC(=O)c1ccc(Cl)cc1)OC(C(=O)Nc1cc(C(F)(F)F)ccc1Cl)c1ccccc1` (centres undefined) belongs 10 µM (active); to `CCNc1nc(C#N)nc2c1ncn2-c1cc(F)cc(F)c1`, 0.224 µM (active).
For the compound `CCC(c1nnnn1Cc1ccccc1)N(Cc1ccccc1)Cc1cc2cc(C)ccc2[nH]c1=O` (centres undefined), the activity change, negative = inhibition is -9.93%.
Still for that read-out and setting: to `O=C(NCc1nnc(-c2cc3ccccc3[nH]2)s1)c1ccccc1` belongs 1%.
Still for that read-out and setting: the result for `CCOc1cccc(-c2nn3c(-c4cc(C)[nH]n4)nnc3s2)c1` reads -3.99%.
Same read-out and setting: the result for `N#Cc1c(NC(=O)CSc2ncnc3c2cnn3-c2ccccc2Cl)sc2c1CCCC2` reads -1.46%.
On to `Cc1ccc(C(=O)NC2CCN(C#N)CC2)cc1`, for which the activity change, negative = inhibition is -5.84%.
On to `O=C(CNC(=O)c1ccccc1)OCC(=O)c1cccc2ccccc12`, for which the activity change, negative = inhibition was -21.8%.
